The values below come from ChEMBL document CHEMBL1201862, “PubChem BioAssay data set” (2004).

“And” between values parts separate entries of the source, which are not always exact repeats. Equal values may be shown once. A value given as a limit tells only on which side of the number the result lay.

Broadly, the IC90 is the point of the concentration-response curve where the effect stands at 90%.

The test can be described thus: M. tuberculosis growth inhibition, dose response, purified and synthesized samples, set 9 (AID 602435). Format: functional.

`CC1CCN(C(=O)c2ccc(CNc3c(N4CCCC4)c(=O)c3=O)cc2)CC1`: the concentration for an effect of 90% (IC90) is > 50 µM (active).

On to `O=C(c1ccc(CNc2c(N3CCOCC3)c(=O)c2=O)cc1)N1CCN(c2ccccc2)CC1`, for which the concentration for an effect of 90% (IC90) is > 100 µM (active).

`O=C(c1ccc(CNc2c(N3CCCC3)c(=O)c2=O)cc1)N1CCN(c2ccccc2)CC1`: the concentration for an effect of 90% (IC90) is > 83.3 µM (active).

Take `CC1CC(C)CN(C(=O)c2ccc(CNc3c(N4CCCC4)c(=O)c3=O)cc2)C1` (configuration not stated): the IC90 is > 50 µM (active).

Turning to `O=C(C1CCC(CNc2c(N3CCCCC3)c(=O)c2=O)CC1)N1CCCCC1` (configuration not stated), the IC90 is > 50 µM (active).

Regarding `CC(C)CCNC(=O)CSc1nc2c(c(=O)[nH]1)CCCCC2`, the concentration for an effect of 90% (IC90) was > 100 µM (active).

Take `CC1CCCN(C(=O)C2CCC(CNc3c(N4CCCCC4)c(=O)c3=O)CC2)C1` (configuration not stated): the IC90 is > 50 µM (active).

Turning to `O=C(c1ccc(CNc2c(N3CCCC3)c(=O)c2=O)cc1)N1CCC(c2ccccc2)CC1`, the IC90 was > 100 µM (active).

Regarding `Cc1cccc(N2CCN(C(=O)c3ccc(CNc4c(N5CCC(C)CC5)c(=O)c4=O)cc3)CC2)c1C`, the 90% effect concentration (IC90) was > 50 µM (active).

Regarding `COc1ccc(N2CCN(C(=O)c3ccc(CNc4c(N5CCOCC5)c(=O)c4=O)cc3)CC2)cc1`, the IC90 was > 73.2 µM (active) and > 39 µM (active).

For the compound `CC1CCCN(C(=O)c2ccc(CNc3c(N4CCCCC4)c(=O)c3=O)cc2)C1` (configuration not stated), the IC90 was > 50 µM (active).

Consider `CC(C)OC(=O)CSc1ncnc2c1cnn2-c1ccccc1`, for which the IC90 was > 100 µM (active).

With `O=C(c1ccc(CNc2c(N3CCCC3)c(=O)c2=O)cc1)N1CC=C(c2ccccc2)CC1`, the 90% effect concentration (IC90) is > 44.6 µM (active) and > 50 µM (active).

For `CC(=O)c1ccc(NC(=O)c2ccc(CNc3c(N4CCOCC4)c(=O)c3=O)cc2)cc1`, the IC90 was > 50 µM (active).

As for `CC1CC(C)CN(C(=O)C2CCC(CNc3c(N4CCCCC4)c(=O)c3=O)CC2)C1` (configuration not stated), the IC90 is > 75 µM (active) and > 50 µM (active).

In the case of `O=C(NCCc1ccc(Cl)cc1)C1CCC(CNc2c(N3CCCCC3)c(=O)c2=O)CC1` (configuration not stated), the 90% effect concentration (IC90) is > 50 µM (active).

On to `O=C(c1ccc(CNc2c(N3CCCC3)c(=O)c2=O)cc1)N1CCc2ccccc2C1`, for which the 90% effect concentration (IC90) was > 50 µM (active).
